The values below come from PubChem BioAssay (NCATS).

Results filed as inconclusive are left out. A structure can be active in one record and inactive in another. Values without a mark were called inactive. Calls of active or inactive are those of the source. Calls come from the whole dose curve; as a rule, active = well fitted inhibition curve with a large enough effect; inconclusive = small, poorly fitted or top-dose-only effect; inactive = flat fitted curve, though single readings scatter.

Test [1] is described as follows: Drug repurposing screens with cells derived from glioblastoma tumor samples (AID 1345199). Note: nearly all actives have a fitted effect of over 40% in size. The conditions noted are these: GBM patient neurospheres viability, ATP luminescence, 48 h. Put shortly:
(§1)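 Primary testing used CD133+ neurospheres from four GBM patients, seven concentrations, 48 h exposure and ATP-based viability; confirmation added three slower-growing patient lines.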

Test [2] deals with astro (control astrocytes). Described as above. The note with it: viability, ATP luminescence, 48 h; series mostly up to 45.9 µM. The gist of the method:
as §1

[3] abbreviates: at 45.9 µM (top of the series), tumour line B.
[4] abbreviates: at 45.9 µM (top of the series), tumour line D.
Where [5] appears, read: at 46.1 µM (top of the series), tumour line C.
[6] abbreviates: at 46 µM (top of the series), tumour line A.
The mark [7] stands for this setting: at 20 µM (top of the series), tumour line C.
Setting [8] is: at 21.2 µM (top of the series), tumour line B.
The mark [9] stands for this setting: at 21.2 µM (top of the series), tumour line D.
Setting [10] is: at 21.3 µM (top of the series), tumour line A.
Setting [11] is: at 99.2 µM (top of the series), tumour line C.
Where [12] appears, read: at 108 µM (top of the series), tumour line B.
The mark [13] stands for this setting: at 108 µM (top of the series), tumour line D.
Setting [14] is: at 91.6 µM (top of the series), tumour line B.
% is set by controls: 0 for no effect and ±100 for the full control effect; potency is the fitted concentration of half-maximal effect.

Consider `CCCCCCCCCC(=O)O[C@H]1CC[C@H]2[C@@H]3CCC4=CC(=O)CC[C@]4(C)[C@H]3CC[C@]12C`, for which the results for the activity, negative = cell killing in test [1] (setting [3]), in test [1] (setting [4]) and in test [1] (setting [5]) were -12.8%, -20.9% and -14.9%, respectively. Further, in test [1] (tumour line A), the Potency was 15.8 µM (active).

Take `CN1c2ccccc2C(NCCCCCCC(=O)O)c2ccc(Cl)cc2S1(=O)=O` (stereo unspecified): the activity, negative = cell killing is -13.7% in test [1] (setting [3]), 2.81% in test [1] (setting [4]), -22.5% in test [1] (setting [6]) and -20.5% in test [1] (setting [5]).

Regarding `O=C1C2CC=CCC2C(=O)N1SC(Cl)(Cl)Cl` (stereo unspecified), in test [1] (setting [5]), the activity, negative = cell killing was -4.36%. The Potency in test [1] (tumour line A) was 7.08 µM (active); in test [1] (tumour line B) it was 20 µM (active); in test [1] (tumour line D), 11.2 µM (active).

Turning to `c1cc2c(c(NC3=NCCN3)c1)CCCC2`, the activity, negative = cell killing in test [1] (setting [3]) was -18.6%; in test [1] (setting [4]), -28.2%; in test [1] (setting [5]), 1.62%. In test [1] (tumour line A), the Potency was 14.1 µM (active). Also, the Potency entry in test [2] was “inactive”.

On to `Oc1cccc[c]1[Hg][Cl]`, for which, in test [1] (setting [5]), the activity, negative = cell killing is -98.2%. Moreover, the Potency was 0.398 µM (active) in test [1] (tumour line A), 0.562 µM (active) in test [1] (tumour line B), 1 µM (active) in test [1] (tumour line D) and 2.82 µM (active) in test [2].

Regarding `O=c1ccc2cc(O[C@@H]3O[C@H](CO)[C@@H](O)[C@H](O)[C@H]3O)c(O)cc2o1`, the activity, negative = cell killing in test [1] (setting [7]) is -2.02%; in test [1] (setting [8]) it was -12.8%; in test [1] (setting [9]), -17.9%; in test [1] (setting [10]), -15.8%. Further, in test [2], the Potency entry is “inactive”.

As for `C[N+]1([O-])[C@@H]2CC(OC(=O)[C@H](CO)c3ccccc3)C[C@H]1[C@@H]1O[C@@H]12` (stereo partly specified), the activity, negative = cell killing was 3.96% in test [1] (setting [7]); 5.23% in test [1] (setting [8]); -9% in test [1] (setting [9]); -10.9% in test [1] (setting [3]); -17.4% in test [1] (setting [4]); 30.8% in test [1] (setting [5]). In addition, the Potency result in test [2] is “inactive”.

As for `O[C@H]1[C@H]2[C@H](O)CCCN2C[C@H]1O`, the activity, negative = cell killing in test [1] (setting [3]) is 0.771%; in test [1] (setting [4]), -7.2%; in test [1] (setting [6]), -40.5%; in test [1] (setting [5]) it was -19.9%. In test [2], the Potency entry is “inactive”.

Turning to `C[C@]12CC[C@H]3[C@@H](CCC4=C(Cl)C(=O)CC[C@@]43C)[C@@H]1CC[C@@H]2O`, the activity, negative = cell killing was -16.4% in test [1] (setting [3]) and -29.9% in test [1] (setting [4]). Also, the Potency in test [1] (tumour line A) was 12.6 µM (active).

For `COc1ccc2c3c1O[C@H]1[C@@H](O)C=C[C@H]4[C@@H](C2)NCC[C@@]341`, the activity, negative = cell killing is -18.4% in test [1] (setting [3]); -17.8% in test [1] (setting [4]); -25.3% in test [1] (setting [5]); 6.81% in test [1] (setting [11]); -9.55% in test [1] (setting [12]); -1.54% in test [1] (setting [13]). For the same molecule, the Potency result in test [2] is “inactive”.

On to `Oc1ccc2c3c1O[C@H]1[C@@H](O)CC[C@@]4(O)[C@@H](C2)N(CC2CCC2)CC[C@]314`, for which the activity, negative = cell killing is -15.8% in test [1] (setting [3]), -17.2% in test [1] (setting [4]), 7.3% in test [1] (setting [6]) and -0.783% in test [1] (setting [5]). The Potency result in test [2] is “inactive”.

Consider `CN1[C@H]2CC[C@@H]1[C@@H](C(=O)O)[C@@H](OC(=O)c1ccccc1)C2`, for which the activity, negative = cell killing in test [1] (setting [3]) is -13.9%; in test [1] (setting [4]), -11.4%; in test [1] (setting [6]), -27%; in test [1] (setting [5]) it was -10.2%; in test [1] (setting [11]), -6.57%; in test [1] (at 108 µM (top of the series), tumour line A), -26.2%. Further, the activity, negative = cell killing was -7.59% in test [1] (setting [12]) and -7.94% in test [1] (setting [13]). Besides, in test [2], the Potency entry was “inactive”.

Consider `CN(C)[C@H](Cc1ccccc1)c1ccccc1`, for which the activity, negative = cell killing in test [1] (setting [3]) was -3.48%; in test [1] (setting [4]) it was -20.8%; in test [1] (setting [5]), -18.9%. In addition, the Potency in test [1] (tumour line A) was 20 µM (active). The Potency entry in test [2] is “inactive”.

In the case of `CCC1(C)CC(=O)NC(=O)C1`, the activity, negative = cell killing in test [1] (setting [7]) was -7.73%; in test [1] (setting [8]) it was -6.36%; in test [1] (setting [9]), -5.16%; in test [1] (setting [10]), -9.96%. For the same molecule, the Potency result in test [2] is “inactive”.

`CCC(C)(S(=O)(=O)CC)S(=O)(=O)CC`: the activity, negative = cell killing is -9.18% in test [1] (setting [3]), -21.6% in test [1] (setting [4]), -5.61% in test [1] (setting [6]) and -8.4% in test [1] (setting [5]). Also, the Potency entry in test [2] was “inactive”.

Consider `CC(=O)OO`, for which the activity, negative = cell killing in test [1] (setting [3]) was -7.1%; in test [1] (setting [4]), -0.699%; in test [1] (setting [6]) it was -24.9%; in test [1] (setting [5]) it was 3.69%. For the same molecule, the Potency entry in test [2] is “inactive”.

With `CCC(N)Cc1c[nH]c2ccccc12` (stereo unspecified), the activity, negative = cell killing in test [1] (setting [3]) is -19.3%; in test [1] (setting [4]), -10.1%; in test [1] (setting [5]), -22.2%; in test [1] (setting [12]) it was -20.5%; in test [1] (setting [13]), -20.7%. Further, the Potency in test [1] (tumour line A) was 31.6 µM (active). Moreover, the Potency entry in test [2] was “inactive”.

Consider `Cc1ccccc1-n1c(C)nc2ccccc2c1=O`, for which the activity, negative = cell killing in test [1] (setting [3]) is -8.69%; in test [1] (setting [4]) it was -13.3%; in test [1] (setting [5]) it was -24.2%; in test [1] (setting [14]), -8.55%; in test [1] (at 91.6 µM (top of the series), tumour line D), -15.5%; in test [1] (setting [11]), -4.7%. For the same molecule, in test [1] (tumour line A), the Potency is 44.7 µM (active). Also, the Potency result in test [2] was “inactive”.

Regarding `CCCC(C)(COC(N)=O)COC(=O)NC1CC1` (stereo unspecified), the activity, negative = cell killing was -5.97% in test [1] (setting [3]), -18% in test [1] (setting [4]), -25.6% in test [1] (setting [6]) and -16.6% in test [1] (setting [5]). Moreover, in test [2], the Potency entry was “inactive”.

Take `OC[C@@H](O)[C@H]1O[C@@H]2O[C@@H](C(Cl)(Cl)Cl)O[C@@H]2[C@H]1O`: the activity, negative = cell killing is -12.9% in test [1] (setting [3]), -1.55% in test [1] (setting [4]), -29.4% in test [1] (setting [6]) and 7.8% in test [1] (setting [5]). In addition, in test [2], the Potency entry was “inactive”.

As for `COC1=CC=C2[C@H]3Cc4ccc(OC)c5c4[C@@]2(CCN3C)[C@H]1O5`, the activity, negative = cell killing is -9.82% in test [1] (setting [7]); -2.9% in test [1] (setting [8]); -4.5% in test [1] (setting [9]); -4.24% in test [1] (setting [14]); 12% in test [1] (setting [11]). The Potency in test [1] (tumour line A) and in test [1] (tumour line D) was 35.5 µM (active) throughout. Besides, the Potency entry in test [2] is “inactive”.
